In the supplement of paper PMC9262897, “Low-cost anti-mycobacterial drug discovery using engineered E. coli” (Nature Communications, 2022):
Counter-ions that a name gives are not always drawn. ± gives the standard deviation of the averaged measurements.

Key:
Assay in all cases: growth (OD600 after 10 h); higher = more growth (less inhibition)
[1] = test system: E. coli TESEC Alr+ wild-type control; details: compound 0.1 mM; raw OD600 reference: median of DMSO wells 0.241, cell-free background 0.041
Method: (§1)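 TESEC Mtb Alr E. coli, or the Alr+ wild-type control, in 384-well plates with Prestwick library compounds at 0.1 mM and 1% DMSO, across arabinose induction levels of 1E3 to 1E7 nM. Growth is read as OD600 after 10 h at 37 °C in triplicate biological replicates.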

E. coli TESEC Mtb Alr [2] = details: compound 0.1 mM
Method: as §1

E. coli TESEC Mtb Asd = details: compound 0.1 mM
Method: (§2)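 TESEC E. coli strains in which the native enzyme is deleted and replaced by arabinose-inducible Mtb Asd, DapB, CysH or TrpD, each grown in its selective medium. Strains were screened against the Prestwick library at 0.1 mM and 1% DMSO in 384-well format at low and high arabinose induction. Growth is read as OD600 after 10 h in triplicate.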

E. coli TESEC Mtb DapB = details: compound 0.1 mM
Method: as §2

E. coli TESEC Mtb Alr [3] = details: compound 0.1 mM; remark: listed apart in the source
Method: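 TESEC Mtb Alr E. coli (ΔaraC ΔtolC ΔentC Δalr ΔdadX, arabinose-inducible Mtb Alr) or the Alr+ wild-type control strain, grown in defined M9-fructose medium without D-alanine in 96-well plates with Prestwick library compounds at 0.1 mM and 1% DMSO. Low Alr induction is 0.1 µM arabinose and high induction is 10 mM arabinose.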

[4] = arabinose 1000 nM, raw OD600 reference: median of DMSO wells 0.294, cell-free background 0.041
[5] = arabinose 10000 nM, raw OD600 reference: median of DMSO wells 0.264, cell-free background 0.041
[6] = arabinose 100000 nM, raw OD600 reference: median of DMSO wells 0.201, cell-free background 0.041
[7] = arabinose 1000000 nM, raw OD600 reference: median of DMSO wells 0.193, cell-free background 0.041
[8] = arabinose 10000000 nM, raw OD600 reference: median of DMSO wells 0.146, cell-free background 0.041
[9] = arabinose induction (level): High, raw OD600 reference: median of DMSO wells 0.331, cell-free background 0.041
[10] = arabinose induction (level): Low, raw OD600 reference: median of DMSO wells 0.417, cell-free background 0.041
[11] = arabinose induction (level): High, raw OD600 reference: median of DMSO wells […], cell-free background 0.041
[12] = arabinose induction (level): Low, raw OD600 reference: median of DMSO wells 0.227, cell-free background 0.041
[13] = arabinose 100 nM, raw OD600 reference: median of DMSO wells 0.413, cell-free background 0.052
[14] = arabinose 10000000 nM, raw OD600 reference: median of DMSO wells […], cell-free background 0.052

| Structure (SMILES) | growth [1] | growth (E. coli TESEC Mtb Alr [2]; [4]) | growth (E. coli TESEC Mtb Alr [2]; [5]) | growth (E. coli TESEC Mtb Alr [2]; [6]) | growth (E. coli TESEC Mtb Alr [2]; [7]) | growth (E. coli TESEC Mtb Alr [2]; [8]) | growth (E. coli TESEC Mtb Asd; [9]) | growth (E. coli TESEC Mtb Asd; [10]) | growth (E. coli TESEC Mtb DapB; [11]) | growth (E. coli TESEC Mtb DapB; [12]) | growth (E. coli TESEC Mtb Alr [3]; [13]) | growth (E. coli TESEC Mtb Alr [3]; [14]) |
| --- | --- | --- | --- | --- | --- | --- | --- | --- | --- | --- | --- | --- |
| C[C@H](N)[C@H](O)c1cccc(O)c1 [Metaraminol bitartrate] | 0.245 ± 0.015 | 0.278 ± 0.0096 | 0.267 ± 0.0062 | 0.186 ± 0.013 | 0.185 ± 0.0027 | 0.153 ± 0.018 | 0.333 ± 0.062 | 0.415 ± 0.029 | 0.208 ± 0.014 | 0.23 ± 0.024 | 0.426 ± 0.0087 | 0.356 ± 0.0097 |
| CN(C)CCC(c1ccccc1)c1ccccn1 (centres undefined) [Pheniramine maleate] | 0.241 ± 0.014 | 0.289 ± 0.0087 | 0.242 ± 0.0091 | 0.191 ± 0.0028 | 0.162 ± 0.0033 | 0.14 ± 0.0047 | 0.248 ± 0.064 | 0.408 ± 0.014 | 0.201 ± 0.022 | 0.213 ± 0.019 | 0.41 ± 0.006 | 0.345 ± 0.015 |
| CCN(CC)CCNC(=O)COc1ccc(OC)cc1 [Mefexamide hydrochloride] | 0.24 ± 0.0042 | 0.285 ± 0.019 | 0.2683 ± 0.0018 | 0.196 ± 0.01 | 0.182 ± 0.0058 | 0.143 ± 0.0038 | 0.304 ± 0.1 | 0.411 ± 0.013 | 0.225 ± 0.041 | 0.227 ± 0.026 | 0.421 ± 0.0097 | 0.343 ± 0.0047 |
| CCOC(=O)OC(C)OC(=O)[C@@H]1N2C(=O)[C@@H](NC(=O)[C@H](N)c3ccccc3)[C@H]2SC1(C)C (some centres undefined) [Bacampicillin hydrochloride] | 0.239 ± 0.011 | 0.305 ± 0.011 | 0.269 ± 0.0047 | 0.356 ± 0.0077 | 0.17 ± 0.0089 | 0.198 ± 0.006 | 0.237 ± 0.13 | 0.325 ± 0.034 | 0.185 ± 0.016 | 0.188 ± 0.0087 | 0.41 ± 0.0064 | 0.338 ± 0.017 |
| CCN(CC)CCNc1ccc(CO)c2sc3ccccc3c(=O)c12 [Hycanthone] | 0.0743 ± 0.0024 | 0.0851 ± 0.0084 | 0.0559 ± 0.00057 | 0.1 ± 0.0034 | 0.0552 ± 0.00075 | 0.0769 ± 0.0069 | 0.0901 ± 0.025 | 0.075 ± 0.0065 | 0.21 ± 0.027 | 0.163 ± 0.01 | 0.365 ± 0.042 | 0.232 ± 0.033 |
| O=S(=O)(O)CCS [Mesna] | 0.2377 ± 0.0019 | 0.282 ± 0.0091 | 0.28 ± 0.0078 | 0.193 ± 0.012 | 0.206 ± 0.016 | 0.13 ± 0.0052 | 0.341 ± 0.079 | 0.371 ± 0.058 | 0.204 ± 0.009 | 0.214 ± 0.046 | 0.4246 ± 0.0021 | 0.337 ± 0.0046 |
| O=C(NC(Cc1cc(=O)[nH]c2ccccc12)C(=O)O)c1ccc(Cl)cc1 (centres undefined) [Rebamipide] | 0.26 ± 0.0077 | 0.314 ± 0.015 | 0.259 ± 0.0053 | 0.211 ± 0.01 | 0.196 ± 0.0026 | 0.146 ± 0.0044 | 0.312 ± 0.035 | 0.435 ± 0.058 | 0.221 ± 0.0038 | 0.244 ± 0.011 | 0.409 ± 0.012 | 0.368 ± 0.014 |
| CNCC[C@@H](Oc1cccc2ccccc12)c1cccs1 [(R)-Duloxetine hydrochloride] | 0.11 ± 0.038 | 0.0692 ± 0.004 | 0.04907 ± 0.00032 | 0.0556 ± 0.002 | 0.0447 ± 0.0038 | 0.0466 ± 0.0019 | 0.106 ± 0.066 | 0.0934 ± 0.04 | 0.0757 ± 0.0014 | 0.0799 ± 0.007 | 0.4098 ± 0.0032 | 0.272 ± 0.011 |
| CCn1cc(C(=O)O)c(=O)c2cc(F)c(N3CCNCC3)cc21 [Norfloxacin] | 0.04437 ± 0.00025 | 0.0427 ± 0.00078 | 0.0398 ± 0.00098 | 0.0437 ± 0.00036 | 0.0398 ± 0.0006 | 0.0437 ± 0.00035 | 0.0546 ± 0.0041 | 0.0626 ± 0.0092 | 0.0581 ± 0.00065 | 0.0745 ± 0.015 | 0.0551 ± 0.002 | 0.05117 ± 0.00047 |
| N=C(N=C(N)N)N1CCOCC1 [Moroxidine hydrochloride] | 0.255 ± 0.02 | 0.288 ± 0.017 | 0.2687 ± 0.0004 | 0.225 ± 0.022 | 0.186 ± 0.013 | 0.152 ± 0.0076 | 0.366 ± 0.025 | 0.404 ± 0.032 | 0.203 ± 0.0065 | 0.245 ± 0.053 | 0.404 ± 0.011 | 0.355 ± 0.033 |
| N#CC(c1ccc(Cl)cc1)c1c(Cl)cc(-n2ncc(=O)[nH]c2=O)cc1Cl (centres undefined) [Diclazuril] | 0.0414 ± 0.00047 | 0.0423 ± 0.004 | 0.0402 ± 0.0002 | 0.0425 ± 0.0014 | 0.0405 ± 0.00045 | 0.0479 ± 0.0017 | 0.048 ± 0.0019 | 0.0482 ± 0.002 | 0.0518 ± 0.0015 | 0.0496 ± 0.0011 | 0.0632 ± 0.00095 | 0.0529 ± 0.00089 |
| Nc1ccc(S(=O)(=O)c2ccc(N)cc2)cc1 [Dapsone] | 0.256 ± 0.0028 | 0.282 ± 0.019 | 0.23 ± 0.0077 | 0.227 ± 0.019 | 0.1616 ± 0.0011 | 0.141 ± 0.0065 | 0.433 ± 0.092 | 0.339 ± 0.012 | 0.214 ± 0.0025 | 0.25 ± 0.058 | 0.422 ± 0.01 | 0.367 ± 0.018 |
| CCC(C)(CN(C)C)OC(=O)c1ccccc1 (centres undefined) [Amyleine hydrochloride] | 0.233 ± 0.0066 | 0.252 ± 0.052 | 0.266 ± 0.0091 | 0.183 ± 0.011 | 0.173 ± 0.0043 | 0.142 ± 0.0057 | 0.26 ± 0.076 | 0.435 ± 0.058 | 0.195 ± 0.027 | 0.209 ± 0.0057 | 0.411 ± 0.0066 | 0.333 ± 0.021 |
| COc1cccc(N(C)C(=S)Oc2ccc3c(c2)CCCC3)n1 [Liranaftate] | 0.213 ± 0.0062 | 0.259 ± 0.0073 | 0.2888 ± 0.0012 | 0.167 ± 0.0063 | 0.1202 ± 0.0011 | 0.149 ± 0.0092 | 0.297 ± 0.025 | 0.426 ± 0.045 | 0.196 ± 0.013 | 0.224 ± 0.0065 | 0.407 ± 0.038 | 0.127 ± 0.0031 |
| CC1(C)[C@@H](OC(=O)CCC(=O)O)CC[C@]2(C)[C@H]3C(=O)C=C4[C@@H]5C[C@@](C)(C(=O)O)CC[C@]5(C)CC[C@@]4(C)[C@]3(C)CC[C@@H]12 [Carbenoxolone disodium salt] | 0.248 ± 0.007 | 0.275 ± 0.004 | 0.2609 ± 0.0019 | 0.319 ± 0.0044 | 0.213 ± 0.0028 | 0.201 ± 0.0016 | 0.325 ± 0.15 | 0.251 ± 0.006 | 0.196 ± 0.018 | 0.225 ± 0.012 | 0.405 ± 0.019 | 0.37 ± 0.0045 |
| COc1ccc(NS(=O)(=O)c2ccc(N)cc2)nn1 [Sulfamethoxypyridazine] | 0.2402 ± 0.0024 | 0.296 ± 0.011 | 0.236 ± 0.0055 | 0.226 ± 0.024 | 0.181 ± 0.0072 | 0.141 ± 0.0061 | 0.355 ± 0.042 | 0.393 ± 0.016 | 0.203 ± 0.012 | 0.22 ± 0.01 | 0.408 ± 0.0075 | 0.367 ± 0.018 |
| COc1cc(C(=O)N2CCOCC2)cc(OC)c1OC [Trimetozine] | 0.253 ± 0.004 | 0.313 ± 0.014 | 0.2694 ± 0.0015 | 0.22 ± 0.0037 | 0.203 ± 0.023 | 0.14 ± 0.0052 | 0.288 ± 0.0085 | 0.441 ± 0.018 | 0.192 ± 0.02 | 0.229 ± 0.0089 | 0.401 ± 0.0073 | 0.363 ± 0.0044 |
